The list is not random: actives were taken first. Their share in the collection is about 17%.
ClpP mod = qHTS Assay for Activators of ClpP; ATP-dependent Clp protease proteolytic subunit (Bacillus subtilis (strain 168)), P80244; AID 651965, 2013; purified B. subtilis ClpP, FRET peptide cleavage, 20 min; 340,000 tested, 1.9% active; Potency, µM (doses to about 57.5 µM), for the others: top-dose activity change, negative = active; active = well fitted falling curve with a large enough effect; inconclusive = small, poorly fitted or top-dose-only effect; inactive = no such curve, though single readings can be large or run the other way; note: the source files actives as falling curves though it sought activators and does not explain the sign; nearly all actives have a fitted effect of over 65% in size
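ClpP 10 microg/mL final, pH 8 Tris/KCl buffer with BSA, glycerol, Tween-20; compound pinned in; FRET-FV substrate; RT 20 min; Ex320/Em430; ΔFRET vs ADEP 5.8 microM, DMSO, no enzyme.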
TDP1 inh = qHTS Assay for Inhibitors of Tyrosyl-DNA Phosphodiesterase (TDP1); AID 485290, 2010; recombinant TDP1, AlphaScreen DNA substrate cleavage; Potency, µM (titrated, usually from 130 µM), without a hit: at the highest dose activity change, negative = inhibition, usual class: inhibitors; 350,000 tested, 0.28% active; note: % is set by controls: 0 for no effect and ±100 for the full control effect; nearly all actives have a fitted effect of over 40% in size
Target sequence (Q9NUW8 whole entry, looked up): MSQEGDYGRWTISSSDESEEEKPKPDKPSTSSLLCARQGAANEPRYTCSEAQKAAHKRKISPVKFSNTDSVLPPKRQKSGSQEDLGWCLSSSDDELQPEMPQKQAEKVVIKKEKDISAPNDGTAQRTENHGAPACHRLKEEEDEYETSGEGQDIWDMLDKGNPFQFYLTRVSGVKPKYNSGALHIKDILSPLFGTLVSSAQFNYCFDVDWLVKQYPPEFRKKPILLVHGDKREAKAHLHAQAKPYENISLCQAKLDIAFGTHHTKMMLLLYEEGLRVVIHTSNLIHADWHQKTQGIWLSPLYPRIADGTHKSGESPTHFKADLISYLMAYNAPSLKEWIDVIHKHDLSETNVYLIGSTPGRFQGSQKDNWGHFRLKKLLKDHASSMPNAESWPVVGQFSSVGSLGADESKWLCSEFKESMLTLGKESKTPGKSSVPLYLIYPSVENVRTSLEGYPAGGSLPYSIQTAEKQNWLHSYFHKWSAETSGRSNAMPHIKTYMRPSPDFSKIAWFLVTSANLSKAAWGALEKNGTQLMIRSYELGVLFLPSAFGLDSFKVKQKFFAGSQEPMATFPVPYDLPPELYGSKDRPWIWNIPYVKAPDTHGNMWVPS
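Recombinant E. coli-expressed Tdp1 (1 nM) preincubated with compound 15 min at RT, then 5'-biotin/3'-phosphotyrosine-FITC DNA substrate (15 nM) added for 5 min. AlphaScreen beads (10 ug/ml) added, 10 min RT; tyrosine-FITC cleavage read as signal loss.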
DT40 TDP1 CPT = qHTS for Inhibitors of human tyrosyl-DNA phosphodiesterase 1 (TDP1): qHTS in cells in presence of CPT. 420,000 tested, 12% active. chicken DT40 Tdp1-/-;hTDP1 cells + 20 nM CPT, ATP luminescence, 48 h. Potency, µM (titrated, usually from 46.2 µM), for the others: at the top dose activity change, negative = growth inhibition, usual class: inhibitors. AID 686979, 2013; note: % is set by controls: 0 for no effect and ±100 for the full control effect; nearly all actives have a fitted effect of over 55% in size
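Chicken DT40 Tdp1-/- cells complemented with human TDP1, 400 cells/well, exposed to compounds plus 20 nM camptothecin for at least 48 h at 37 C; viability read as ATP content by CellTiter-Glo luminescence.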
TDP1 cell noCPT = qHTS for Inhibitors of human tyrosyl-DNA phosphodiesterase 1 (TDP1): qHTS in cells in absence of CPT. 420,000 tested, 15% active. AID 686978, 2013. DT40 Tdp1-/- hTDP1 cells, no CPT, ATP luminescence, 48 h. Potency, µM (top dose mostly 46.2 µM), for inactives: top-dose activity change, negative = growth inhibition, most hits filed as inhibitors; note: % is set by controls: 0 for no effect and ±100 for the full control effect; nearly all actives have a fitted effect of over 55% in size
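Growth kinetics read by CellTiter-Glo luminescence after ≥48 hr at 37 °C. Cells: DT40 Tdp1-/- stably carrying human TDP1, 400 per well, compound exposure in the absence of CPT (DMSO vehicle).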
An asterisk follows results filed as active; ? = inconclusive; . = not tested or not shown; [ ] = another dose, or the depositor's remark. Unless noted, calls come from the whole dose curve; as a rule, active = well fitted curve in the direction sought with a large enough effect; inconclusive = small, poorly fitted or top-dose-only effect, or another doubt; inactive = no such curve, though single readings can be large; an effect the other way counts as inactive or inconclusive. Potency is the fitted concentration of half-maximal effect.

SMILES	ClpP mod	TDP1 inh	DT40 TDP1 CPT	TDP1 cell noCPT
CC(=O)O[C@H]1C(=O)[C@@]2(C)C([C@H](OC(=O)c3ccccc3)[C@]3(O)C[C@H](OC(=O)[C@H](O)[C@@H](NC(=O)Cc4ccccc4)c4ccccc4)C(C)=C1C3(C)C)[C@]1(OC(C)=O)CO[C@@H]1C[C@@H]2O (some centres not stated)	-3%	.	0.18µM*	0.18µM*
C=C(C)[C@H]1Cc2c(ccc3c2O[C@@H]2COc4cc(OC)c(OC)cc4[C@@H]2C3=O)O1	.	?	0.24µM*	0.24µM*
C#CCN1C(=O)C2(C(C#N)=C(N)OC(C)=C2C(=O)OCc2ccccc2)c2ccccc21 (configuration not stated)	-1%	3%	?	23µM*
CCCCCOC(=O)c1ccccc1C(=O)OCCCCC	.	6%	.	.
Cn1c(=O)oc2cc(S(=O)(=O)NCCC(=O)NCCc3ccc(Cl)cc3)ccc21	1%	3%	?	-26%
CCCCOP(=O)(c1ccc(N(C)C)cc1)C(O)c1c(Cl)cccc1Cl (configuration not stated)	-1%	.	?	?
O=C1NC(=O)C(=Cc2ccc(-c3ccc(Cl)cc3)o2)C(=O)N1	3%	.	5.8µM*	8.2µM*
CC(C)CCOP(=O)(c1ccc(N(C)C)cc1)C(O)c1ccc(Cl)cc1Cl (configuration not stated)	.	.	16µM*	21µM*
C[C@@H]1O[C@@H](O[C@@H]2C=C3CC[C@@H]4[C@@H](CC[C@]5(C)[C@H](c6ccc(=O)oc6)CC[C@@]45O)[C@@]3(C)CC2)[C@H](O)[C@H](O)[C@H]1O	0%	.	0.28µM*	?
C[N+]1(CCF)[C@@H]2CC[C@H]1CC(OC(=O)C(O)(c1ccccc1)c1ccccc1)C2 (some centres not stated)	.	.	11%	-2%
CCC(C)/C=C(C)/C=C/C1=CC2=C(Cl)C(=O)C(C)(OC(C)=O)C(=O)C2=CO1 (configuration not stated)	20%	12%	15µM*	?
CCOC(=O)[C@]12Cc3ccc(C)cc3[C@H]1N(C1CCCCC1)C(=O)c1ccccc12	-4%	.	2.6µM*	2.3µM*
O=[N+]([O-])c1ccccc1O	.	9%	.	.
O=P(c1ccccc1)(c1ccccc1)N(c1ccccc1)c1ccccc1	2%	-1%	2.9µM*	4.6µM*
CC1CCCN(CC(=O)N2CCCc3ccccc32)C1 (configuration not stated)	0%	3%	0%	-5%
CCCCCCCCCCCOC(=O)c1ccccc1C(=O)OCCCCCCCCCCC	.	3%	.	.
CSc1cccc(NC(=O)C2CCN(C(=O)c3cnn(-c4ccccc4)c3-n3cccc3)CC2)c1	-4%	5%	16µM*	18µM*
C[C@]12CC[C@H](O)CC1=CC(=O)C1C2CC[C@]2(C)C(=O)CCC12 (some centres not stated)	0%	4%	-7%	-3%
O=C(C1CC(c2ccc(Cl)c(Cl)c2)=NO1)N1CCC2(CC1)OCCO2 (configuration not stated)	-1%	5%	15µM*	15µM*
C[C@@]12CCC(OS(=O)(=O)O)C[C@@H]1CCC1C2CC[C@]2(C)C(=O)CCC12 (some centres not stated)	.	4%	-2%	2%
c1cc2ccc3cccc4ccc(c1)c2c34	.	8%	-9%[92.5 µM]	-21%[92.5 µM]
CCC(C)(C)n1nnnc1C(c1cccs1)N1CC=C(c2ccc(F)cc2)CC1 (configuration not stated)	-24%	5%	23µM*	?
C/C=C(/C)C(=O)OC1CC[C@]2(C)C3CCC4[C@]5(O)CC(O)[C@]6(O)C(CN7CC(C)CCC7[C@]6(C)O)[C@]5(O)C[C@@]42O[C@]13O (some centres not stated)	.	6%	-3%	-6%
C=CCn1c(O)c(C(C)=NC(C)c2ccccc2)c(=O)[nH]c1=O (configuration not stated)	1%	.	?	16µM*
O[C@@H]1CCCN2CCc3c([nH]c4ccccc34)[C@H]12	?	.	15µM*	?
CCCC(=O)O[C@@H]1[C@@H](C)[C@@]2(O)[C@@H](C=C(CO)C[C@]3(O)C(=O)C(C)=C[C@@H]23)[C@@H]2C(C)(C)[C@]12OC(=O)CCC	.	13%	.	.

Assay outcomes from PubChem BioAssay.
